Experiment: blockers of RIG-like receptor reporter activation – cell-based, Sendai virus stimulus, luciferase, 10K MLSCN set, TLR/RLR signaling modifier project, primary screen (AID 602276);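 also: firefly luciferase from ISG56 promoter only with Renilla not read in this screen; 0% = Sendai virus plus DMSO and 100% = medium plus DMSO without virus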
Conditions: HEK293 RL24 IRF3 luciferase reporter, at 10 µM, stronger effect = higher value;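 active = inhibition at or above 50% at 10 µM; inactive = inhibition below 50%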

inhibition, inactive:
Cc1cccc2sc(NC(=O)CN(C)S(=O)(=O)c3cccs3)nc12 -1.84%, CCOc1cc(NC(=O)c2ccco2)c(OCC)cc1NC(=O)Cc1cccc(OC)c1 -6.51%, CC(=O)Nc1c2c(nn1-c1ccc(C)cc1C)CSC2 -12.5%, CC(CC(=O)NC1CCSC1=O)c1ccccc1 (stereo unspecified) -7.84%, Cc1c(C(=O)O)c(-c2ccccc2)nn1-c1ccccc1 15%, Cc1nnc(SCCn2c(Br)nc3c2c(=O)n(C)c(=O)n3C)s1 -7.02%, COc1ccccc1NC(=O)Cc1noc(CSc2cc(C)c3ccccc3n2)n1 6.32%, COc1cccc2sc(NC(=O)c3ccc(S(=O)(=O)N4CCOCC4)cc3)nc12 10.2%, C=CCN(C(=O)CNC(=O)c1ccco1)C(C(=O)NC1CCCCC1)c1ccccc1F (stereo unspecified) -3.24%, O=C(Nc1ccc(OC(=O)c2ccco2)cc1)c1ccco1 4.1%, CCOc1ccc2ccccc2c1C(=O)N1CCN(c2ccccc2)CC1 46.4%, Cc1ccc(C)c2[nH]c(=O)c(CCNC(=O)CC(C)(C)C)cc12 4.63%, CC(=O)c1ccc(OCC(O)CN2CC(C)OC(C)C2)cc1 (stereo unspecified) 9.28%, O=c1[nH]c(SCc2ccccc2Cl)nc2c1CCCC2 10.6%, CCCC(NC(=O)c1ccccc1)c1nc2ccccc2n1Cc1ccc(C(=O)OC)o1 (stereo unspecified) 0.936%, O=C(NC1CCCC1)C(c1ccco1)N(Cc1ccccc1)C(=O)c1csnn1 (stereo unspecified) 17.4%
